Of roughly 7,900 targets only a part is listed; those with a hit were picked by preference. About 0.6% of all pairs of compound and target were hits.
Assays:
Assay in all cases: log2 fold change, soluble protein after heating vs DMSO (PISA); higher = thermal stabilisation; K562 cells, 10 uM, 30 min; active = over 0.2 and 3.5 SD of the protein, either way, in both replicates (recomputed)
[1] = compound: NC1(c2ccc(-c3nc4ccn5c(=O)[nH]nc5c4cc3-c3ccccc3)cc2)CCC1
Outline: (§1)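 Values are thermal stability changes relative to control samples and are taken from duplicates. They are stated as log2 fold changes. Before quantification by TMTpro 16plex LC-MS/MS with equalised channel sums, K562 cells at 2×10^6 cells/mL were treated with 10 μM compound for 30 min, heated in aliquots for 3 min across 48°C-58°C, pooled, extracted in PBS with 0.5% NP-40 at 4°C, and centrifuged at 21,000xg for 90 min to give the soluble supernatant.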

[2] = compound: NCC(=O)Nc1ccc(-n2nc(C(F)(F)F)cc2-c2ccc3c(ccc4ccccc43)c2)cc1
Outline: as §1

[3] = compound: O=C(CCCCCCNC(=O)c1cnc(N(c2ccccc2)c2ccccc2Cl)nc1)NO [citarinostat]
Outline: as §1

[4] = compound: O=C(O)c1ccc2c(c1)nc(Nc1cccc(Cl)c1)c1ccncc12 [silmitasertib]
Outline: as §1

[5] = compound: O=C1NC(=O)C(c2cnc3ccccn23)=C1c1cn2c3c(cc(F)cc13)CN(C(=O)N1CCCCC1)CC2
Outline: as §1

[6] = compound: c1cc(OCCN2CCCCC2)cc(-c2n[nH]c3ccc(-c4nnc[nH]4)cc23)c1
Outline: as §1

[7] = compound: NC(=O)c1cnc(N[C@@H]2CCCC[C@@H]2N)nc1Nc1cccc(-n2nccn2)c1
Outline: as §1

[8] = compound: O=C(CCCCCCC(=O)Nc1ccccc1)NO [vorinostat]
Outline: as §1

[9] = compound: NC(=O)Nc1cc(-c2cccc(F)c2)sc1C(=O)N[C@H]1CCCNC1
Outline: as §1

[10] = compound: Nc1ccccc1NC(=O)c1ccc(CNC(=O)OCc2cccnc2)cc1 [entinostat]
Outline: as §1

Measured: log2 fold change

NOS1AP (UniProt O75052)
inactive: [1] -0.27 | [2] -0.302 | [3] -0.225 | [4] 0.312 | [5] -0.186 | [6] 0.59

NMU (UniProt P48645)
inactive: [7] -0.023 | [2] 0.132 | [8] 0.041 | [3] 0.043 | [5] 0.144 | [6] -0.08

MYO19 (UniProt Q96H55)
inactive: [7] -0.112 | [2] 0.051 | [8] 0.029 | [5] 0.232

NASP isoform 2 (UniProt P49321)
inactive: [1] 0.24 | [4] -0.475

OGFOD2 (UniProt Q6N063)
inactive: [7] 0.005 | [1] -0.151 | [2] -0.012 | [8] -0.313 | [3] 0.036 | [4] 0.097 | [5] -0.073 | [6] -0.012

NCOA5 (UniProt Q9HCD5)
inactive: [9] -0.101 | [10] -0.011 | [8] 0.023

MT-ND2 (UniProt P03891)
inactive: [7] 0.146 | [1] -0.128 | [2] 0.036 | [8] 0.036 | [4] -0.01

MYLK (UniProt Q15746)
Chain of UniProt Q15746 (Q15746 whole entry, looked up): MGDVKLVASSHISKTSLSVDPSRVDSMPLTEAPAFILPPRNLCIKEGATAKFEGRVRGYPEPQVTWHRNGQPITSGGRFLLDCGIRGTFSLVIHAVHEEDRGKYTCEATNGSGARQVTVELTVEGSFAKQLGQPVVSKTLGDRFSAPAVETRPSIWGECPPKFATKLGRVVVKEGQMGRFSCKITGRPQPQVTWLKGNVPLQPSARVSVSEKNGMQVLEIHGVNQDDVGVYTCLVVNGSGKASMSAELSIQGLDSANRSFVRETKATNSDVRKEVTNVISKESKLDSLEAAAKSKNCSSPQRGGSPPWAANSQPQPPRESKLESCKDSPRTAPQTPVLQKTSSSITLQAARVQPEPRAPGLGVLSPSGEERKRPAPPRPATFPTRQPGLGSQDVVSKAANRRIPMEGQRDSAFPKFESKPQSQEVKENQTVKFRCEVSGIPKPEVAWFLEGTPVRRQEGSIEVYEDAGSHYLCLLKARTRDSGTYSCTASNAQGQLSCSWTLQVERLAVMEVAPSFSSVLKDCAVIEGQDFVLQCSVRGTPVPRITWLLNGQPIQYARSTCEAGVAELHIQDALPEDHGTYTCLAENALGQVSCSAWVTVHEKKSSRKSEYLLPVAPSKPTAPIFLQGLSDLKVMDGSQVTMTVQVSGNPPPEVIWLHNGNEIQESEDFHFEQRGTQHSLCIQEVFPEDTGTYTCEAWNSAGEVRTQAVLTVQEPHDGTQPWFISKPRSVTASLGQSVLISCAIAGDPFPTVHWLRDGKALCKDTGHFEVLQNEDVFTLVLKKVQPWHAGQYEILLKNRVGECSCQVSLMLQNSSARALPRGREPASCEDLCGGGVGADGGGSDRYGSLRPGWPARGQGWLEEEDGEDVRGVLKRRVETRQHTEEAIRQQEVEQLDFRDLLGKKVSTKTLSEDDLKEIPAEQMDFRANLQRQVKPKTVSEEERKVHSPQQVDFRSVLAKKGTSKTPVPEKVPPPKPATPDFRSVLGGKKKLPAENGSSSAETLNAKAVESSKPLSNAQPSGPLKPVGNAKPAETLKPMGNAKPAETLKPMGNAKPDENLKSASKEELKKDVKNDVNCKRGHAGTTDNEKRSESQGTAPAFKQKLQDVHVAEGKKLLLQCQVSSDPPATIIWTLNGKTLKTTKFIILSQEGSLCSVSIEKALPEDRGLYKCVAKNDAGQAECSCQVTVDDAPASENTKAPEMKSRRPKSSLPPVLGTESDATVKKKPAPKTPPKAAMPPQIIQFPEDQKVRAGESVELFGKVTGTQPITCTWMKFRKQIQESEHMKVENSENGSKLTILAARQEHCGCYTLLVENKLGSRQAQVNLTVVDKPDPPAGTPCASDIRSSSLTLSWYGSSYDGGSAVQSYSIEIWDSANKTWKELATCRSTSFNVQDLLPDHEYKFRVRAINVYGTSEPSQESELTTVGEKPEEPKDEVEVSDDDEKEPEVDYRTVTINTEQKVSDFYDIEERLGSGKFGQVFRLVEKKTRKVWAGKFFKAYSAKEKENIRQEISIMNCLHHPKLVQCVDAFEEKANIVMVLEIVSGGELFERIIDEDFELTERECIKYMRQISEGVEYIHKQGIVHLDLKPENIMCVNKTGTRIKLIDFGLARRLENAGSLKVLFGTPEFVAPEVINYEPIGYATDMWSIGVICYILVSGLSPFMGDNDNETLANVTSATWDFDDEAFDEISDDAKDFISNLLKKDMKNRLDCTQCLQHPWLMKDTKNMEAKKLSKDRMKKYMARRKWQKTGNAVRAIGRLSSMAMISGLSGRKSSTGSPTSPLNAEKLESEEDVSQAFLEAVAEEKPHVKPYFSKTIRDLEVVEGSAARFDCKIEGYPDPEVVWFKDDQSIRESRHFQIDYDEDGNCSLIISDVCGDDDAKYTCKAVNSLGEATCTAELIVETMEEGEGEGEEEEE
inactive: [9] -0.063 | [1] -0.064 | [2] -0.21 | [10] -0.081 | [8] -0.059 | [3] -0.089 | [4] 0.175 | [6] 0.204

OXR1 isoform 2 (UniProt Q8N573)
Chain of UniProt Q8N573 (Q8N573 whole entry, looked up): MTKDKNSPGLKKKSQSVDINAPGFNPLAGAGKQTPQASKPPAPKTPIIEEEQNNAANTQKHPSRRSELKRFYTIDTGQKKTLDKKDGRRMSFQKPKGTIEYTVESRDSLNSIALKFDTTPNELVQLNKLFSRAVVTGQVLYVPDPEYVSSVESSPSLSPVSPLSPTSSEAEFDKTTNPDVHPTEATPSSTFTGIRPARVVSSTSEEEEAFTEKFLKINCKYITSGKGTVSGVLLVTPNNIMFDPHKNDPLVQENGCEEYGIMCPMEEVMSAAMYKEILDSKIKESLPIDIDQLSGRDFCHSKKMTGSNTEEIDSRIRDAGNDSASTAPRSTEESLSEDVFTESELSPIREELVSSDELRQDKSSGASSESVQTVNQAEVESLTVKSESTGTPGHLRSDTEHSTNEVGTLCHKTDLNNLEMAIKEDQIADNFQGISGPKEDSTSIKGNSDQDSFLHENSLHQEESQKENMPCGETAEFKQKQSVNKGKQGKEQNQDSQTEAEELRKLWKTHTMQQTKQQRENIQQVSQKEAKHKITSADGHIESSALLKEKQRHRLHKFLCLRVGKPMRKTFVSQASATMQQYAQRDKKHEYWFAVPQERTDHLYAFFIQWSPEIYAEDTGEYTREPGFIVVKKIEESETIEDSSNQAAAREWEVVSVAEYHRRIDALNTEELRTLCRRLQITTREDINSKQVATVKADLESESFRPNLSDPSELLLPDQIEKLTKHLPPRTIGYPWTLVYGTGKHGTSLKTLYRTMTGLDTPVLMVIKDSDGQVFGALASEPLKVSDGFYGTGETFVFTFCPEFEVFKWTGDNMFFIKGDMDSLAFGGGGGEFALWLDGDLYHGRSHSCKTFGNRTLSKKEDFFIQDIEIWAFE
inactive: [7] 0.054 | [2] -0.046 | [8] 0.01 | [3] 0.013 | [5] -0.096 | [6] -0.053

MRM2 (UniProt Q9UI43)
inactive: [7] -0.202 | [2] -0.211

NKAP (UniProt Q8N5F7)
Chain of UniProt Q8N5F7 (Q8N5F7 whole entry, looked up): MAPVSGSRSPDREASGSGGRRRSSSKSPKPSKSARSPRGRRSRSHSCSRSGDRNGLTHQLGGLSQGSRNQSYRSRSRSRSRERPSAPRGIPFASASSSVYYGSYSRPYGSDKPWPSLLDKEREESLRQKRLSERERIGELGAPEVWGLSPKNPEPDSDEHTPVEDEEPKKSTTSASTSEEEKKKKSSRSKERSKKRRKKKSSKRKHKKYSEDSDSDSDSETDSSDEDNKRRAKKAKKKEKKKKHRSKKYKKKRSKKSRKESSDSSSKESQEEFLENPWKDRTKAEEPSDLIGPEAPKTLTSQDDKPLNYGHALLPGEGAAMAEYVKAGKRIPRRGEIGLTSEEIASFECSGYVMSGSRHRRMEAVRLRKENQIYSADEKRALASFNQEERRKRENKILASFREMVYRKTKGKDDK
inactive: [7] -0.043 | [1] 0.027 | [2] -0.028 | [8] 0.019 | [3] 0.099 | [4] -0.132 | [5] 0.111 | [6] -0.144

NA (UniProt B2RBV5)
inactive: [9] 0.06 | [1] -0.055 | [10] 0.029 | [8] 0.045 | [3] 0.12 | [4] 0.056 | [5] -0.001 | [6] -0.014

MORC2 (UniProt Q9Y6X9)
inactive: [7] -0.193 | [1] -0.118 | [4] -0.066 | [5] -0.151

OSBPL3 (UniProt Q9H4L5)
inactive: [9] -0.079 | [7] -0.43 | [2] 0.106 | [10] 0.077 | [3] -0.077 | [5] 0.307 | [6] -0.072

OSBPL2 (UniProt Q9H1P3)
inactive: [1] -0.443 | [4] 0.148

NELFCD (UniProt Q8IXH7)
inactive: [7] -0.005 | [2] -0.321 | [8] 0.234 | [5] -0.12

MLH1 (UniProt P40692)
inactive: [7] 0.058 | [1] -0.102 | [8] -0.042 | [4] -0.017 | [5] -0.098

OAF (UniProt Q86UD1)
Chain of UniProt Q86UD1 (Q86UD1 whole entry, looked up): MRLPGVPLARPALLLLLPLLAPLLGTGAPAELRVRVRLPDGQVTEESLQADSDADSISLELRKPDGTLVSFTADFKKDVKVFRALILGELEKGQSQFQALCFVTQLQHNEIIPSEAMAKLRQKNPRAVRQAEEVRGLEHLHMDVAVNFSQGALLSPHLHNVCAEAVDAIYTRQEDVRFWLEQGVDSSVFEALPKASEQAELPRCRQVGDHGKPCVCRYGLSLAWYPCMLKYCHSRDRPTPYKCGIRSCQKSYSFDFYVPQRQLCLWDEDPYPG
inactive: [9] -0.089 | [1] -0.188 | [10] -0.029 | [4] 0.019

NA, A0A494C071
inactive: [7] -0.484 | [1] -0.407 | [2] -0.153 | [8] 0 | [3] 0.023 | [4] 0.212 | [5] -0.022 | [6] -0.086

MMADHC (UniProt Q9H3L0)
inactive: [7] 0.035 | [1] 0.014 | [2] 0.057 | [8] 0.157 | [3] 0.141 | [4] 0.031 | [6] 0.031

MON1A (UniProt Q86VX9)
Chain of UniProt Q86VX9 (Q86VX9 whole entry, looked up): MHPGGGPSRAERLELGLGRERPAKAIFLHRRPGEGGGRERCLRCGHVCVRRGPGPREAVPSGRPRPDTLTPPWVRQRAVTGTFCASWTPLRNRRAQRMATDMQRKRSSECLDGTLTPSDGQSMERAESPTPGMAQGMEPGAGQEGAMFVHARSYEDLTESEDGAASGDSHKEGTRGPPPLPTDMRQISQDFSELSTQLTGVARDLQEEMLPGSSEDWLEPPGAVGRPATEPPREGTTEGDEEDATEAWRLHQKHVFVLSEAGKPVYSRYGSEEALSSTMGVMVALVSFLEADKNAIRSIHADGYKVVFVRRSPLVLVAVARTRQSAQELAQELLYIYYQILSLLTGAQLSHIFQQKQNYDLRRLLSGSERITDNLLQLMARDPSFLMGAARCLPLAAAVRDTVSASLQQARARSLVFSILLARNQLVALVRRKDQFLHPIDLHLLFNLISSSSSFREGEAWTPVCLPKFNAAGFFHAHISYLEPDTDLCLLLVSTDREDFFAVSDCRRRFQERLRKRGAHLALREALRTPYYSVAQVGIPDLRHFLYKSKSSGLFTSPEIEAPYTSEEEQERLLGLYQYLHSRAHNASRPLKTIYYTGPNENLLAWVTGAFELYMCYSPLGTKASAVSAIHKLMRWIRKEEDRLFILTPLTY
inactive: [9] 0.016 | [1] 0.001 | [10] -0.005 | [8] 0.017 | [3] 0.161 | [4] -0.157 | [5] -0.013 | [6] -0.275

NA, A0A1W2PSA9
inactive: [7] 0.004 | [8] -0.364

NUDT7 (UniProt P0C024)
Chain of UniProt P0C024 (P0C024 whole entry, looked up): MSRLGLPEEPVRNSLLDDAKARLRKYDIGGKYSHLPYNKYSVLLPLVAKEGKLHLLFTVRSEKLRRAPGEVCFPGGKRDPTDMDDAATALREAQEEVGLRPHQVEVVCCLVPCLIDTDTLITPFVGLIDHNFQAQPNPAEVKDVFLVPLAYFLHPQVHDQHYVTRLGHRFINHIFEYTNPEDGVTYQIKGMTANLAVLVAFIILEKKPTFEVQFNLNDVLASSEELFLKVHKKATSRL
inactive: [9] 0.01 | [10] -0.05 | [8] 0.286 | [5] 0.12

NA, A0A2R8Y3M9
inactive: [9] -0.104 | [7] -0.17 | [10] -0.011 | [8] 0.372

MOB2 isoform 3 (UniProt Q70IA6)
Chain of UniProt Q70IA6 (Q70IA6 whole entry, looked up): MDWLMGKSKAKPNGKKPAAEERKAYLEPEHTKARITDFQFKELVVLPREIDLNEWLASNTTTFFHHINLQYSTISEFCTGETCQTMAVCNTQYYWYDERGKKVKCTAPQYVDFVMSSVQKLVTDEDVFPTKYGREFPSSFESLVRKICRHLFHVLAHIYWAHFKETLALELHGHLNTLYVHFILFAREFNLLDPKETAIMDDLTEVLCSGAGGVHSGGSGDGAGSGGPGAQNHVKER
inactive: [1] -0.251 | [8] 0.044 | [4] 0.062 | [5] -0.368

NDUFA7 (UniProt M0R0N0)
inactive: [9] -0.307 | [2] -0.344 | [10] -0.063

NUDT6 (UniProt P53370)
Chain of UniProt P53370 (P53370 whole entry, looked up): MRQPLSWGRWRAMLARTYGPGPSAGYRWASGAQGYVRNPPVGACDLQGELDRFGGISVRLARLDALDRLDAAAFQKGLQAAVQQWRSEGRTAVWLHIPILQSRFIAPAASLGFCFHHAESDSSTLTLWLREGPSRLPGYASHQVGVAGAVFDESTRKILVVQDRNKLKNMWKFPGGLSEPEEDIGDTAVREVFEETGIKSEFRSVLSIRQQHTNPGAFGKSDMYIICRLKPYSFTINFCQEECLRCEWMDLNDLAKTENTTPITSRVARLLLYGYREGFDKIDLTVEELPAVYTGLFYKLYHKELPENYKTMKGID
active: [4] -0.517
inactive: [1] 0.149 | [2] 0.298 | [3] 0.164 | [5] -0.097 | [6] -0.385

NRGN (UniProt Q92686)
Chain of UniProt Q92686 (Q92686 whole entry, looked up): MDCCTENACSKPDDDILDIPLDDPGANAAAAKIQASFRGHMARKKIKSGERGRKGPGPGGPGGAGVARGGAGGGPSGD
inactive: [7] 0.144 | [8] -0.231 | [5] -0.215

NAP1L1 (UniProt B7Z9C2)
inactive: [7] -0.124 | [1] 0.028 | [2] 0.064 | [8] 0.23 | [3] 0.068 | [4] 0.001 | [6] 0.179

NKTR (UniProt P30414)
inactive: [1] 0.074 | [4] -0.023
